PBM binding z-score data for 40 sequences are collected here from the supplement of paper PMC6555819.

For the test, the system named is VDR homodimer (NR concentration 270 nM). The test can be described thus: PBM binding z-score (relative to random genomic background probes); higher = stronger binding; sequences stand for … in GC…GCGATTGACAGCGTAGAATGAAGG
In a few lines: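 For binding z-scores, the reference was random background probes on custom Agilent 4×180K protein-binding microarrays. These arrays were incubated 1 h with ligand-free nuclear receptor dimers in PBS pH 7.4, 2% milk, 0.02% Triton X-100, 1 mM DTT, 0.2 mg/mL BSA and 0.4 mg/ml salmon testes DNA. Fluorescence was scanned after antibody detection of each partner (one per run) and regression-normalized.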
The sequence ACTATTAGTTGAGAAGAGGGCAACCGATAGGTTG showed a PBM binding z-score of 0.263.
Then CGAACTAGGTCTGAACAGGACAGTGAAGGATGAT, with -0.4.
Then CCGAGTAGGTTATGGGGCATTCCGGCAACGGTGA, with 0.147; and GCTCGGATGACAAGGTCAGAGCTTTGTCCGTAGA, with 0.292; and CGAACTAGGTCAAAGGTCAAAGTCGAGCCAACCA, with 3.66.
GCGACTGGTGCATCAGCAGGTTACCATAACTTAA displayed a PBM binding z-score of -0.21.
Then TCTAGTTGGTCACGGAGGTCACACACGACGGGTA, with 3.25; and GTTGCTAGGTCAGGTTGGTCAGCTAACGGGTACG, with 0.821.
Then TCGTGTAGATCAGCAGGTTAAGAAAGCTGGCCAA, with -0.282; and GCTGGCAGGCCATTTGGGTCACTCAATGACGGGC, with 0.646; and TGAATCAGGTTATAAGATCAGGGAACGTTGCAAA, with 0.0493.
Then AGCATGAGGTTATACGTAGATCAGGGAAGAAAGT, with 0.812; and CCTAGCAGGCCAATTTGGGTCACTCAAGGCTTGA, with -0.23.
The sequence GATACAGGGTCAAGACCAGAGTACGCGTATTGAT showed a PBM binding z-score of 2.14.
Then TCTCGGAGGACACGAAGGACAGAGCTTTCCAGAG, with 0.139; and CCGACTGGGCCACGAAAGGTCATTGATTCAGTGA, with 1.78; and ATCGAAAGGTCGAAGGTTAGTATACCCACCCGAA, with 0.865.
The figure for TGAATGACGTTATAAGATCAGGGAACGTTGCAAA is -0.203.
The figure for AGAATGAGGCTACCAAAGATCAGGGAAACGCTTG is -0.541; for CAAACTAGGTCAAGGTCATAGTCGGTTTGTGCCA it is 4.29; for TCACGGAGGACACGAAAGGTCAGAGCTCGACATC it is 1.17.
As for ACTAGCAGGCCAGGTTTGGGTCACTCAAACAAAG, the PBM binding z-score is -0.155.
Take TAGCCTAGGTCATGGGCCAGTAGACCACGCGAAC: the PBM binding z-score was 0.284.
CCCTACGGGTCACTGACAGGTTATAGCATTTGGA came in with a PBM binding z-score of 1.07.
The figure for GATACAGGGTCAACGCCAGAGTACGCGTATTGAT is 2.52; for ACAGACAGGTGACGAAGGTAACTCAGGCTATCAT it is -0.374; for TCAGACAGGTGGAGGTAACTCAGGTACGCAGTCG it is -0.21.
The figure for TCTATTAGTTGATTAGGGCAGCCGAAACAGCGGA is 0.654; for GCTAGCAGGCCATTTGGGACACTCAATGACGGGC it is -0.65; for TAGCCTAGGTCATGCAGGCCAGTATAGTGTCGGC it is 0.989.
The figure for TCTTGTAGATCAAGCAGGTTAATAAAGCCTGAGT is 0.0475; for CTCCAAAGGTCGTGCTCAGGTGAGTATACCAAAC it is 0.905.
As to GCTGCTAGGTCCACTGATGGTCAGCTAAAGCTCG, the PBM binding z-score is -0.434.
The figure for ATATGTAGCTTATCGGGTCATTCAGTTTGCGCAT is 3.7; for CCTCGGAGGACAGTAGGTCAGAGCTGTCCGCTTT it is -0.282; for AGAATGAGGTTATAAAGATCAGGGAATTGCGGTC it is 1.01.
In turn, GCTTGTAGATTAAGGTTAAGAAAGACTAAGCTAA registered a PBM binding z-score of -0.232.
In the case of CGTCAAAGTTCAATGTAACGTAACAGAAAGCAGC, the PBM binding z-score worked out at 3.96.
Regarding TCTATTAGTTGATAAGGGCAACCGAAACAGCGGA, the PBM binding z-score turned out to be 0.573.
For the sequence GCTAGTTGGTCAGTAAAAGGTCACAGACCGGTCG, the PBM binding z-score is 1.13.
